# Experimental data published in PubChem BioAssay (NCI).
# Compounds without any hit were thinned out: in the full panel of roughly 83,000, 20% have a hit.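 The test compound was applied at a single concentration to cells in 96-well plates for 48 hours, and percent growth was recorded.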 Activity calls are given as the source filed them. How the source made its calls: active means growth percent below 10; inactive means the rest.
# System: HCC-2998 colon
# Assay: NCI-60 one-dose screen, 48 h (100 = growth as untreated, 0 = no growth, -100 = all killed)
# Conditions: 10 µM unless noted
row,SMILES,growth
1,CSc1ccc(-c2n[nH]nc2-c2cc3ccccc3s2)cc1,82.3% (inactive)
2,Clc1ccc2c(NCCCNc3nc(-n4ccnc4)nc4ccccc34)ccnc2c1,106% (inactive)
3,CN1CCN(c2nc(NCCCNc3ccnc4cc(Cl)ccc34)c3ccccc3n2)CC1,37.2% (inactive)
4,CN(C)c1ccc(NC(=O)c2ccc(/C=C/C(=O)c3ncc[nH]3)cc2)cc1,87.9% (inactive)
5,COc1ccc(S(=O)(=O)N2CCCCC2)cc1NC(=O)c1[nH]c(C)c2c1CCCCC2=O,15.8% (inactive)
6,CCn1c(O)c(/C=N/NC(=O)C(C)c2ccc(CC(C)C)cc2)sc1=S (stereo unspecified),29.5% (inactive)
7,Cc1nn(-c2cc(=O)[nH]c3ccc(Cl)cc23)c(N)c1C#N,102% (inactive)
8,O=C1/C(=C(/c2ccccc2)N2CCOCC2)Cc2ccccc21,-71.8% (active)
9,O=C(COc1cccc(/C=C2\COc3ccccc3C2=O)c1)Nc1nccs1,-85.6% (active)
10,CCN=C1C=CC(=C(c2ccc(N)cc2)c2ccc(N(CC)CC)c(C)c2)C=C1,-4.16% (active)
11,O=C(C(=O)c1ccc2c(c1)OCO2)c1ccc2c(c1)OCO2,114% (inactive)
12,COc1ccc(/C=C2\Oc3cc(OCCCCN4CCCC4)ccc3C2=O)cc1,91% (inactive)
13,COc1cc(-c2nn(-c3ccc(Br)cc3)cc2C(=O)O)ccc1O,108% (inactive)
14,O=c1ccccc(-c2ccc(-c3ccco3)cc2)c1O,41.1% (inactive)
15,Cn1cc(C(=O)c2nc(-c3c[nH]c4ccc(Br)cc34)no2)c2cc(F)ccc21,97.5% (inactive)
16,COc1ccc(O)c(N=Nc2nccs2)c1,89.4% (inactive)
17,CCc1nc(N)nc(N)c1C#CC(C)c1cc(-c2ccnc(C)c2)c2oc(C)nc2c1 (stereo unspecified),13% (inactive)
18,CC(=O)Nc1ccc(-n2c(O)c(/C=N/NC(=O)Cc3ccccc3Nc3c(Cl)cccc3Cl)sc2=S)cc1,106% (inactive)
19,O=Nc1c(O)c(Cl)cc2ccccc12,115% (inactive)

row,SMILES,growth
1,FC(F)(F)c1ccc(-c2cn3nc(-c4c[nH]c5ccc(Br)cc45)sc3n2)cc1,95.6% (inactive)
2,Cn1cc(-c2nonc2-c2c[nH]c3ccccc23)c2cccnc21,69.9% (inactive)
3,Cn1cc(-c2nonc2-c2cn(C)c3ccc(F)cc23)c2ccccc21,25.9% (inactive)
4,Brc1ccc(-c2csc(Nc3ccccn3)n2)cc1,-5.04% (active)
5,Clc1ccc2c(NCCNc3nc(N4CCOCC4)nc4ccccc34)ccnc2c1,32.3% (inactive)
6,COc1ccc(-c2cc(-c3ccc(Nc4ccnc5cc(Cl)ccc45)cc3)nc(N3CCOCC3)n2)cc1,98.8% (inactive)
7,COc1cc2c(cc1-c1c(C)noc1C)ncc1nc(C3CCCC3)n([C@H](C)COC(F)F)c12,43.3% (inactive)
8,CCOc1cc2ncc(C#N)c(Nc3ccc(OCc4cccc(F)c4)c(Cl)c3)c2cc1NC(=O)CCCCC1CCSS1 (stereo unspecified),105% (inactive)
9,Oc1ccccc1-c1nnc(CNc2ccc(Cl)cc2)o1,37.5% (inactive)
10,COc1cc2c(cc1-c1c(C)noc1C)ncc1nc(C3CCCCC3)n([C@H](C)COC(F)F)c12,43.7% (inactive)
11,COc1cc(/C=C/C(=O)Nc2cccnc2Nc2ccc(F)cc2)cc(OC)c1OC,109% (inactive)
12,Cn1c(NCCc2ccc(O)c(O)c2)nc2c1c(=O)n(Cc1ccc(Cl)c(Cl)c1)c(=O)n2C,90.6% (inactive)
13,Cc1ccc(C2=NN3C(C2)c2cc(Br)ccc2OC32CCN(Cc3ccccc3)CC2)o1 (stereo unspecified),97.9% (inactive)
14,O=C1/C(=C/C(Cl)=C/c2ccccc2)SC(=S)N1CCc1ccc(O)cc1,-68.1% (active)
15,NC(=O)c1cc(Br)ccc1NC(=O)/C=C/c1ccccc1,64.4% (inactive)
16,CC(O)CN(CC(C)O)c1ccc2c(c1)Cc1cc([N+](=O)[O-])ccc1-2 (stereo unspecified),95.1% (inactive)
17,C=C1C(=O)O[C@H]2[C@H]1CC/C(COC(=O)c1cc3cc(OC)ccc3[nH]1)=C\CC[C@@]1(C)O[C@@H]21,-74.2% (active)
18,COc1cc(C(=O)/C=C/c2cccnc2Nc2ccc(Cl)cc2)cc(OC)c1OC,-84.3% (active)
19,O=c1cc(CSc2nnc(SCc3cc(=O)oc4c3ccc3ccccc34)o2)c2ccc3ccccc3c2o1,101% (inactive)

# System: KM12 colon
# Assay: as above
# Conditions: 10 µM unless noted
row,SMILES,growth
1,CSc1ccc(-c2n[nH]nc2-c2cc3ccccc3s2)cc1,32.2% (inactive)
2,Clc1ccc2c(NCCCNc3nc(-n4ccnc4)nc4ccccc34)ccnc2c1,88.5% (inactive)
3,CN1CCN(c2nc(NCCCNc3ccnc4cc(Cl)ccc34)c3ccccc3n2)CC1,41.9% (inactive)
4,CN(C)c1ccc(NC(=O)c2ccc(/C=C/C(=O)c3ncc[nH]3)cc2)cc1,10.2% (inactive)
5,COc1ccc(S(=O)(=O)N2CCCCC2)cc1NC(=O)c1[nH]c(C)c2c1CCCCC2=O,24.9% (inactive)
6,CCn1c(O)c(/C=N/NC(=O)C(C)c2ccc(CC(C)C)cc2)sc1=S (stereo unspecified),18.7% (inactive)
7,Cc1nn(-c2cc(=O)[nH]c3ccc(Cl)cc23)c(N)c1C#N,104% (inactive)
8,O=C1/C(=C(/c2ccccc2)N2CCOCC2)Cc2ccccc21,36.2% (inactive)
9,O=C(COc1cccc(/C=C2\COc3ccccc3C2=O)c1)Nc1nccs1,-44.6% (active)
10,CCN=C1C=CC(=C(c2ccc(N)cc2)c2ccc(N(CC)CC)c(C)c2)C=C1,-88.4% (active)
11,O=C(C(=O)c1ccc2c(c1)OCO2)c1ccc2c(c1)OCO2,98.1% (inactive)
12,COc1ccc(/C=C2\Oc3cc(OCCCCN4CCCC4)ccc3C2=O)cc1,70.5% (inactive)
13,COc1cc(-c2nn(-c3ccc(Br)cc3)cc2C(=O)O)ccc1O,94.8% (inactive)
14,O=c1ccccc(-c2ccc(-c3ccco3)cc2)c1O,23% (inactive)
15,Cn1cc(C(=O)c2nc(-c3c[nH]c4ccc(Br)cc34)no2)c2cc(F)ccc21,96.3% (inactive)
16,COc1ccc(O)c(N=Nc2nccs2)c1,73.3% (inactive)
17,CCc1nc(N)nc(N)c1C#CC(C)c1cc(-c2ccnc(C)c2)c2oc(C)nc2c1 (stereo unspecified),5.92% (active)
18,CC(=O)Nc1ccc(-n2c(O)c(/C=N/NC(=O)Cc3ccccc3Nc3c(Cl)cccc3Cl)sc2=S)cc1,105% (inactive)
19,O=Nc1c(O)c(Cl)cc2ccccc12,79.5% (inactive)

row,SMILES,growth
1,FC(F)(F)c1ccc(-c2cn3nc(-c4c[nH]c5ccc(Br)cc45)sc3n2)cc1,87.3% (inactive)
2,Cn1cc(-c2nonc2-c2c[nH]c3ccccc23)c2cccnc21,20.1% (inactive)
3,Cn1cc(-c2nonc2-c2cn(C)c3ccc(F)cc23)c2ccccc21,14.7% (inactive)
4,Brc1ccc(-c2csc(Nc3ccccn3)n2)cc1,86.4% (inactive)
5,Clc1ccc2c(NCCNc3nc(N4CCOCC4)nc4ccccc34)ccnc2c1,13.3% (inactive)
6,COc1ccc(-c2cc(-c3ccc(Nc4ccnc5cc(Cl)ccc45)cc3)nc(N3CCOCC3)n2)cc1,44.9% (inactive)
7,COc1cc2c(cc1-c1c(C)noc1C)ncc1nc(C3CCCC3)n([C@H](C)COC(F)F)c12,45.8% (inactive)
8,CCOc1cc2ncc(C#N)c(Nc3ccc(OCc4cccc(F)c4)c(Cl)c3)c2cc1NC(=O)CCCCC1CCSS1 (stereo unspecified),82.8% (inactive)
9,Oc1ccccc1-c1nnc(CNc2ccc(Cl)cc2)o1,18.9% (inactive)
10,COc1cc2c(cc1-c1c(C)noc1C)ncc1nc(C3CCCCC3)n([C@H](C)COC(F)F)c12,46.3% (inactive)
11,COc1cc(/C=C/C(=O)Nc2cccnc2Nc2ccc(F)cc2)cc(OC)c1OC,96.8% (inactive)
12,Cn1c(NCCc2ccc(O)c(O)c2)nc2c1c(=O)n(Cc1ccc(Cl)c(Cl)c1)c(=O)n2C,71.9% (inactive)
13,Cc1ccc(C2=NN3C(C2)c2cc(Br)ccc2OC32CCN(Cc3ccccc3)CC2)o1 (stereo unspecified),95.4% (inactive)
14,O=C1/C(=C/C(Cl)=C/c2ccccc2)SC(=S)N1CCc1ccc(O)cc1,-31.6% (active)
15,NC(=O)c1cc(Br)ccc1NC(=O)/C=C/c1ccccc1,20.7% (inactive)
16,CC(O)CN(CC(C)O)c1ccc2c(c1)Cc1cc([N+](=O)[O-])ccc1-2 (stereo unspecified),85.3% (inactive)
17,C=C1C(=O)O[C@H]2[C@H]1CC/C(COC(=O)c1cc3cc(OC)ccc3[nH]1)=C\CC[C@@]1(C)O[C@@H]21,-67.9% (active)
18,COc1cc(C(=O)/C=C/c2cccnc2Nc2ccc(Cl)cc2)cc(OC)c1OC,-86.8% (active)
19,O=c1cc(CSc2nnc(SCc3cc(=O)oc4c3ccc3ccccc34)o2)c2ccc3ccccc3c2o1,98.2% (inactive)
